{"source": "PubChem BioAssay (NCATS)", "note": "Inconclusive results are not listed. Calls of active or inactive are those of the source. The call rests on the fitted dose curve; in most records, active means well fitted curve in the direction sought with a large enough effect; inconclusive means small, poorly fitted or top-dose-only effect, or another doubt; inactive means no such curve, though single readings can be large; an effect the other way counts as inactive or inconclusive."}
{"assay": "Cell Proliferation Assay against the TMD8 Cell Line (Caspase readout at 16 hrs) (AID 651712)", "conditions": "TMD8 lymphoma cells, caspase activation luminescence; series mostly up to 46.1 µM; caspase activation: at the top concentration", "outline": "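16 h, 37 °C, TMD8 (500 cells/well), RPMI/5% FBS no phenol red; Caspase-Glo 3/7, 15 min RT, luminescence; %act: DMSO 0, bortezomib 9.2 uM final 100.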"}
{"smiles": "CCC(C)(C)C(=O)O[C@H]1C[C@@H](C)C=C2C=C[C@H](C)[C@H](CC[C@@H]3C[C@@H](O)CC(=O)O3)[C@H]21", "caspase activation": "8.95% [at 15.4 µM] (inactive)"}
{"smiles": "Cc1cc([C@@H](C)Nc2ccccc2C(=O)O)c2nc(N3CCOCC3)cc(=O)n2c1", "caspase activation": "3.07% (inactive)"}
{"smiles": "COc1cc2nccc(Oc3ccc(NC(=O)NC4CC4)c(Cl)c3)c2cc1C(N)=O", "caspase activation": "-0.469% (inactive)"}
{"smiles": "C[C@]1(c2nc3c(C(N)=O)cccc3[nH]2)CCCN1", "caspase activation": "13.4% (inactive)"}
{"smiles": "Cc1c(CCOc2ccc(C(=O)O)cc2)c2cc(Cl)ccc2n1C(c1ccccc1)c1ccccc1", "caspase activation": "3.63% (inactive)"}
{"smiles": "COc1c(Cl)cc2c([nH]c3cnccc32)c1NC(=O)c1cccnc1C", "caspase activation": "12% (inactive)"}
{"smiles": "COc1ccccc1-c1cccc(-c2c(O)c3cc(C#N)c(Cl)cc3[nH]c2=O)c1", "caspase activation": "2.34% (inactive)"}
{"smiles": "O=C(O)c1ccc(-c2c[nH]c3ccc(-c4ccccc4)cc23)cc1C1CCCC1", "caspase activation": "24.5% (inactive)"}
{"smiles": "CN(C)c1ccc(C2Nc3ccc4ccccc4c3C3=C2C(=O)CC(C)(C)C3)cc1Br", "note": "(stereo not given)", "caspase activation": "25.1% (inactive)"}
{"smiles": "COCCNCCCn1c(C(=O)CF)c(-c2ccc(C)cc2)c2c(N)ncnc21", "caspase activation": "5.02% (inactive)"}
{"smiles": "CCOc1ccc(Cc2cc([C@@H]3O[C@H](CO)[C@@H](O)[C@H](O)[C@@H]3O)ccc2Cl)cc1", "caspase activation": "2.16% (inactive)"}
{"assay": "Cell Proliferation Assay against the TMD8 Cell Line (Caspase readout at 8 hrs) (AID 651713); further: potency means the concentration at half of the fitted maximal effect", "conditions": "TMD8 lymphoma cells, caspase activation luminescence; series mostly up to 46.1 µM; caspase activation: at the top concentration", "outline": "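Apoptosis read-out: Caspase-Glo luminescence after 8 h compound exposure of TMD8 lymphoma cells at 37C, 5% CO2. Signals were normalized as percent activity between DMSO and bortezomib (9.2 uM final) controls.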"}
{"smiles": "Cc1cc([C@@H](C)Nc2ccccc2C(=O)O)c2nc(N3CCOCC3)cc(=O)n2c1", "caspase activation": "27.2% (inactive)"}
{"smiles": "COc1cc(F)c(F)c(Nc2ccc(I)cc2F)c1NS(=O)(=O)C1(C[C@H](O)CO)CC1", "caspase activation": "6.93% (inactive)"}
{"smiles": "C[C@]1(c2nc3c(C(N)=O)cccc3[nH]2)CCCN1", "caspase activation": "24.9% (inactive)"}
{"smiles": "CCCn1c(=O)c2[nH]c(C34CC5CC3C[C@@H](C5)C4)nc2n(CCC)c1=O", "caspase activation": "-33.1% (inactive)"}
{"smiles": "C/C(=C\\C(=O)Nc1ccccc1C(=O)O)c1ccc2ccccc2c1", "caspase activation": "-36.8% (inactive)"}
{"smiles": "CC[C@H](Nc1ncnc2nc[nH]c12)c1nc2cccc(F)c2c(=O)n1-c1ccccc1", "caspase activation": "25.3% (inactive)"}
{"smiles": "CN(C)C(=O)c1ccc(S(=O)(=O)c2ccc(NC(=O)[C@@](C)(O)C(F)(F)F)c(Cl)c2)cc1", "caspase activation": "-8.58% (inactive)"}
{"smiles": "COc1c(Cl)cc2c([nH]c3cnccc32)c1NC(=O)c1cccnc1C", "caspase activation": "2.67% (inactive)"}
{"smiles": "c1ccc(-c2nn3c(c2-c2ccnc4cc(OCCN5CCOCC5)ccc24)CCC3)nc1", "caspase activation": "15.4% (inactive)"}
{"smiles": "Cc1cc(C=c2sc3nc4ccccc4n3c2=O)c(C)n1-c1ccccc1", "caspase activation": "-77.5% (inactive)"}
{"smiles": "COc1ccccc1-c1cccc(-c2c(O)c3cc(C#N)c(Cl)cc3[nH]c2=O)c1", "caspase activation": "-15.2% (inactive)"}
{"smiles": "COc1ccc(-c2c(-c3ccc(O)cc3O)n[nH]c2C)cc1", "caspase activation": "23.2% (inactive)"}
{"smiles": "Cc1cccc(-c2nn(C(=S)Nc3ccccc3)cc2-c2ccnc3ccccc23)n1", "caspase activation": "18.6% (inactive)"}
{"smiles": "O=C(O)c1ccc(-c2c[nH]c3ccc(-c4ccccc4)cc23)cc1C1CCCC1", "caspase activation": "-30.1% (inactive)"}
{"smiles": "COc1cc(Nc2ncc3c(n2)-c2ccc(Cl)cc2C(c2c(F)cccc2OC)=NC3)ccc1C(=O)O", "caspase activation": "24.2% (inactive)"}
{"smiles": "CCC(C)n1ncn(-c2ccc(N3CCN(c4ccc(OC[C@H]5CO[C@](Cn6cncn6)(c6ccc(Cl)cc6Cl)O5)cc4)CC3)cc2)c1=O", "note": "(stereo not given in full)", "caspase activation": "13% (inactive)"}
{"smiles": "CC1(C)CNc2cc(NC(=O)c3cccnc3NCc3ccncc3)ccc21", "caspase activation": "9.61% (inactive)"}
{"smiles": "CCCCCCCc1ccc(CCc2cccc(O)c2C(=O)O)cc1", "caspase activation": "-2.31% (inactive)"}
{"smiles": "CNC(=O)c1ccc(N2C(=S)N(c3ccc(C#N)c(C(F)(F)F)c3)C(=O)C2(C)C)cc1F", "caspase activation": "0.527% (inactive)"}
{"smiles": "Cc1cc2c(F)c(Oc3ncnn4cc(OC[C@@H](C)O)c(C)c34)ccc2[nH]1", "caspase activation": "8.65% (inactive)"}
{"smiles": "CN(C)c1ccc(C2Nc3ccc4ccccc4c3C3=C2C(=O)CC(C)(C)C3)cc1Br", "note": "(stereo not given)", "caspase activation": "-50.5% (inactive)"}
{"smiles": "O=C(C1CC1)N1CC[C@@H](Cn2c(-c3ccc(-c4ccc5occc5c4)cc3)nc3cnccc32)C1", "Potency": "26.4 µM (active)"}
{"smiles": "CCOc1ccc(Cc2cc([C@@H]3O[C@H](CO)[C@@H](O)[C@H](O)[C@@H]3O)ccc2Cl)cc1", "caspase activation": "-15% (inactive)"}
{"smiles": "NC(=O)c1ccc(-c2nc(-c3ccc4c(c3)OCCO4)c(-c3ccccn3)[nH]2)cc1", "caspase activation": "-0.0678% (inactive)"}
